# Measured values published in PubChem BioAssay (NCATS).
# Records with an inconclusive call do not appear. Where a call stands in place of a potency, no number is given. Unmarked numbers belong to inactive results. Calls of active or inactive are those of the source. The call rests on the fitted dose curve; in most records, active means well fitted curve in the direction sought with a large enough effect; inconclusive means small, poorly fitted or top-dose-only effect, or another doubt; inactive means no such curve, though single readings can be large; an effect the other way counts as inactive or inconclusive.
# Key:
# [1] = UWB1.289 Cancer Cell Toxicity qHTS against the NCATS CANVASS Library (AID 1347347); further: nearly all actives have a fitted effect of over 60% in size; further: potency means the concentration at half of the fitted maximal effect; on activity change, negative = cytotoxicity: series mostly up to about 38 µM
# In short: (§1)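 1000 cells/well seeded and rested 4 h at 37 °C before pin transfer of compounds in an 11-pnt series. Exposure 72 h at 37 °C/5% CO2; viability by CellTiter-Glo luminescence after 15 min at room temperature.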
# [2] = Panc-1005 Cancer Cell Toxicity qHTS against the NCATS CANVASS Library (AID 1347349); further: nearly all actives have a fitted effect of over 60% in size; further: potency means the concentration at half of the fitted maximal effect; on activity change, negative = cytotoxicity: series mostly up to about 38 µM
# In short: as §1
# [3] = A2780 Cisplatin Sensitive Ovarian Cancer Cell Toxicity qHTS against the NCATS CANVASS Library (AID 1347353); further: nearly all actives have a fitted effect of over 60% in size; further: potency means the concentration at half of the fitted maximal effect; on activity change, negative = cytotoxicity: series mostly up to about 46 µM
# In short: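 Cisplatin-sensitive A2780 ovarian cells (750/well) received compound in 11 concentrations, and were incubated 72 h at 37 °C. ATP content was measured by ATPLite luminescence; bortezomib served as control.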
# [4] = HPAF-II 24hr Apoptosis Induction qHTS against the NCATS CANVASS Library (AID 1347356)
# In short: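 Caspase-Glo 3/7 luminescence, read after 15 min room-temperature development, measures apoptosis in HPAF-II cells treated 24 h at 37 degrees C with an 11-point concentration series; 500 cells/well; doxorubicin control.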
# [5] = SDT Cancer Cell Toxicity qHTS against the NCATS CANVASS Library (AID 1347365); further: nearly all actives have a fitted effect of over 60% in size; further: potency means the concentration at half of the fitted maximal effect;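 on activity change, negative = cytotoxicity: SDT canine glioma cells 500 per well in 1536 well plates; series mostly up to about 46 µM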
# In short: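 Cytotoxicity taken from CellTiterGlo ATP luminescence after 72 hr at 37C, 5% CO2. Canine glioma line SDT, 500 cells/well, treated at 11 concentrations; bortezomib dose series as control.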
# [6] = G06 Cancer Cell Toxicity qHTS against the NCATS CANVASS Library (AID 1347368); further: nearly all actives have a fitted effect of over 60% in size; further: potency means the concentration at half of the fitted maximal effect; on activity change, negative = cytotoxic: series mostly up to about 46 µM
# In short: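 Viability measured by CellTiterGlo ATP luminescence after 72 hr at 37C, 5% CO2. Canine G06 glioma cells plated at 500/well. Compounds tested as 11-point qHTS titrations.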
# [7] = MCF7 Cancer Cell Toxicity qHTS against the NCATS CANVASS Library (AID 1347369); on activity change, negative = cytotoxicity: series mostly up to about 46 µM
# In short: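 Cytotoxicity was measured as CellTiterGlo luminescence (ATP) after 72 h at 37 °C. The cells were MCF7 at 500 per well, with an 11-point compound concentration series.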
# [8] = qHTS for inhibitors of Wild type Zika virus screened against the NCATS CANVASS Library (AID 1347396);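 further: ATP luminescence of surviving cells so rescue from viral cell killing; series mostly up to about 46 µM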
# In short: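 Luminescent CellTiter Glo read-out of virus-induced cytotoxicity, 72 h post-infection, in Vero 766 cells. Compounds were tested at 11 concentrations; uninfected, vehicle-treated wells defined 100% inhibition.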
# [9] = OV-KATE Cancer Cell Toxicity qHTS against the NCATS CANVASS Library (AID 1347345)
# In short: as §1
# [10] = HPAF-II Cancer Cell Toxicity qHTS against the NCATS CANVASS Library (AID 1347346); further: nearly all actives have a fitted effect of over 55% in size; further: potency means the concentration at half of the fitted maximal effect; on activity change, negative = cytotoxicity: series mostly up to about 38 µM
# In short: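 Cytotoxicity read-out was CellTiter-Glo luminescence after 72 h at 37 degrees C exposure of HPAF-II cells (1000/well) to compounds in an 11-point titration.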
# [11] = SW1088 Cancer Cell Toxicity qHTS against the NCATS CANVASS Library (AID 1347350); further: nearly all actives have a fitted effect of over 75% in size; further: potency means the concentration at half of the fitted maximal effect; on activity change, negative = cytotoxicity: series mostly up to about 38 µM
# In short: as §1
# [12] = U-118MG Cancer Cell Toxicity qHTS against the NCATS CANVASS Library (AID 1347351); further: potency means the concentration at half of the fitted maximal effect; on activity change, negative = cytotoxicity: series mostly up to about 38 µM
# In short: as §1
# [13] = UWB1.289-WTBRCA1 Cancer Cell Toxicity qHTS against the NCATS CANVASS Library (AID 1347354); further: potency means the concentration at half of the fitted maximal effect
# In short: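 Toxicity was measured as CellTiter-Glo luminescence after 72 h exposure to an 11-point compound series. Compound was added to 1000 cells/well 4 h after seeding.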
# [14] = qHTS for Hypoxia signaling pathway (HIF-1) antagonists against the NCATS CANVASS Library (AID 1347374); further: nearly all actives have a fitted effect of over 60% in size; further: potency means the concentration at half of the fitted maximal effect;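 on activity change, negative = inhibition: HRE-bla ME-180 cells stimulated with cobalt chloride to stabilize HIF-1alpha; series mostly up to about 38 µM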
# In short: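 Antagonism scored as loss of CoCl2-driven (60 uM stock added) HRE beta-lactamase signal, read by CCF4 FRET at 460/530 nm. Compounds were tested in an 11-point series on ME-180 reporter cells for 17 hrs at 37C, with parallel CellTiter-Glo cytotoxicity.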
# [15] = DH5-alpha competent E. coli microbial cell viability qHTS against the NCATS CANVASS Library (AID 1347377); details: outcome: dose series up to 46.1 µM unless noted
# In short: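 Bacterial viability as ATP-dependent luminescence (BacTiter-Glo), read after overnight 37 °C exposure of DH5-alpha competent E. coli to compounds in 11-point titration.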
# [16] = qHTS assay for small molecule disruptors of mitochondrial membrane potential screened against the NCATS CANVASS Library (AID 1347389); further: nearly all actives have a fitted effect of over 60% in size; further: potency means the concentration at half of the fitted maximal effect
# In short: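 Mitochondrial membrane potential in HepG2: 1 h compound treatment (11-point concentration series), 30 min m-MPI dye at 37C, then dual fluorescence of J-aggregates (ex 540/em 590) and monomers (ex 490/em 535); lower red/green ratio indicates depolarization.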
# [17] = qHTS for activators of Nrf2/ARE signaling pathway screened against the NCATS CANVASS Library (AID 1347391); further: nearly all actives have a fitted effect of over 60% in size
# In short: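 Eleven-point qHTS, 16 h treatment of HepG2 cells carrying an ARE-driven beta-lactamase reporter; CCF4 ratio read (405 nm excitation, 460 and 530 nm emission), with CellTiter-Glo ATP luminescence for viability.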
# [18] = qHTS for inhibitors of ER calcium dysfunction: SERCaMP assay screened against the NCATS CANVASS Library (AID 1347393); further: nearly all actives have a fitted effect of over 40% in size; further: potency means the concentration at half of the fitted maximal effect;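 on activity change, negative = inhibition: series mostly up to about 77 µM; lower secreted reporter signal means inhibitor of ER calcium depletion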
# In short: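 qHTS in SH-SY5Y reporter cells: 16 h compound pretreatment, 4 h thapsigargin, then secreted Gaussia luciferase measured by luminescence.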
# [19] = Vero-766 cells viability qHTS against the NCATS CANVASS Library: Counterscreen for Zika virus inhibition assay (AID 1347394); further: nearly all actives have a fitted effect of over 60% in size; further: potency means the concentration at half of the fitted maximal effect; on activity change, negative = cytotoxic: series mostly up to about 46 µM
# In short: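 CellTiter Glo luminescence measured cytotoxicity after 72 h at 37C in uninfected Vero 766 cells, plated at 1000 cells/well. Compounds were applied in an 11-point series. Wells without cells defined 100% inhibition.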
# [20] = qHTS for Antimalaria activity screened against the NCATS CANVASS Library (AID 1347380); further: nearly all actives have a fitted effect of over 40% in size; further: potency means the concentration at half of the fitted maximal effect;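 on activity change, negative = inhibition: Plasmodium falciparum strain Dd2 asexual parasites grown in red blood cells; series mostly up to about 29 µM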
# In short: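 SYBR Green fluorescence at 485/535 nm was read 18 hr after lysis. This followed a 72 hr incubation at 37C in 5% O2, 5% CO2 of Dd2-infected erythrocytes (0.3% parasitemia, 2.5% final hematocrit) with compounds titrated over 11 concentrations.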
smiles,measurement,setting,value
O=C(OC[C@H]1O[C@@H](OC(=O)c2cc(O)c(O)c(O)c2)[C@H](OC(=O)c2cc(O)c(O)c(O)c2)[C@@H](OC(=O)c2cc(O)c(O)c(O)c2)[C@@H]1OC(=O)c1cc(O)c(O)c(O)c1)c1cc(O)c(O)c(O)c1,Potency,[1],18.8 µM (active)
same,Potency,[2],8.41 µM (active)
same,Potency,[3],8.33 µM (active)
same,outcome,[4],inactive
same,Potency,[5],23.5 µM (active)
same,Potency,[6],23.5 µM (active)
same,Potency,[7],inactive
same,outcome,[8],inactive
C=C1CCC2C(C)(C(=O)O)CCC(CC/C(C)=C/C(=O)NC(CCC(N)=O)C(=O)O)[C@@]2(C)C1 (stereo partly specified),Potency,[9],inactive
same,Potency,[10],inactive
same,Potency,[1],inactive
same,Potency,[2],inactive
same,Potency,[11],inactive
same,Potency,[12],inactive
same,Potency,[3],inactive
same,Potency,[13],inactive
same,outcome,[4],inactive
same,Potency,[5],inactive
same,Potency,[6],inactive
same,Potency,[7],inactive
same,Potency,[14],inactive
same,outcome,[15],inactive
same,Potency,[16],inactive
same,Potency,[17],inactive
same,Potency,[18],inactive
same,Potency,[19],inactive
same,outcome,[8],inactive
COc1ccc([C@@H]2CC(=O)c3c(cc(O)c(C/C=C(\C)CCC=C(C)C)c3O)O2)cc1,"activity change, negative = cytotoxicity",[10],-11.2% [at 7.64 µM]
same,"activity change, negative = cytotoxicity",[2],-16.1% [at 7.64 µM]
same,outcome,[12],inactive [at 7.64 µM]
same,"activity change, negative = cytotoxicity",[13],-3.16% [at 7.64 µM]
same,caspase activation,[4],3.45% [at 9.19 µM]
same,"activity change, negative = cytotoxicity",[5],0.771% [at 9.19 µM]
same,outcome,[6],inactive [at 9.19 µM]
same,"activity change, negative = cytotoxicity",[7],-4.45% [at 9.17 µM]
same,"activity change, negative = inhibition",[14],8.62% [at 7.64 µM]
same,"viability signal change, negative = cytotoxic",[15],8.04% [at 9.19 µM]
same,Potency,[16],3.84 µM (active)
same,"activity change, negative = cytotoxic",[19],-18.7% [at 9.19 µM]
CC[C@H](O)CCCCC[C@@H]1NC(=O)[C@H]2CCCCN2C(=O)[C@H]([C@H](C)CC)NC(=O)[C@H](Cc2cn(OC)c3ccccc23)NC1=O,Potency,[10],3.75 µM (active)
same,Potency,[2],18.8 µM (active)
same,Potency,[12],13.3 µM (active)
same,Potency,[3],23.5 µM (active)
same,Potency,[13],inactive
same,outcome,[4],inactive
same,Potency,[14],inactive
same,outcome,[15],inactive
same,Potency,[20],1.49 µM (active)
same,Potency,[17],inactive
same,Potency,[18],inactive
same,Potency,[19],6.6 µM (active)
CN1CC[C@@]2([C@@]34CCN(C)[C@@H]3Nc3ccccc34)c3ccccc3N[C@@H]12,Potency,[9],inactive
same,Potency,[10],inactive
same,Potency,[1],inactive
same,Potency,[2],inactive
same,Potency,[11],inactive
same,Potency,[12],inactive
same,Potency,[3],inactive
same,Potency,[13],inactive
same,outcome,[4],inactive
same,Potency,[7],inactive
same,Potency,[14],inactive
same,Potency,[20],0.211 µM (active)
same,Potency,[16],inactive
same,Potency,[17],inactive
same,Potency,[19],inactive
same,outcome,[8],inactive
CC1=C2CC[C@]3(C)[C@H](CC=C4[C@@H]5CC(C)(C)CC[C@@H]5C(=O)[C@H](O)[C@]43C)[C@@]2(C)C=C(O)C1=O,Potency,[1],inactive
same,Potency,[13],inactive
same,outcome,[4],inactive
same,Potency,[5],inactive
same,Potency,[6],inactive
same,Potency,[7],inactive
same,Potency,[14],9.41 µM (active)
same,outcome,[15],inactive
same,Potency,[18],12.2 µM (active)
same,outcome,[8],inactive
CCCc1c2c([nH]c(=O)c1C)C(=O)c1[nH]c(=O)c(C)c(CCC)c1C2=O,Potency,[1],7.47 µM (active)
same,Potency,[2],10.6 µM (active)
same,Potency,[11],8.41 µM (active)
same,Potency,[12],inactive
same,Potency,[3],14.8 µM (active)
same,Potency,[13],7.47 µM (active)
same,outcome,[4],inactive
same,Potency,[7],inactive
same,Potency,[14],9.41 µM (active)
same,outcome,[15],inactive
same,Potency,[20],11.8 µM (active)
same,Potency,[19],inactive
same,outcome,[8],inactive
CN1C(=O)C(=O)N2C(=C[C@]3(c4c[nH]c5ccccc45)c4ccccc4N[C@H]23)C1=O,Potency,[9],inactive
same,Potency,[10],inactive
same,Potency,[1],inactive
same,Potency,[2],inactive
same,Potency,[11],inactive
same,Potency,[12],inactive
same,Potency,[3],inactive
same,Potency,[13],inactive
same,Potency,[5],inactive
same,Potency,[6],inactive
same,Potency,[7],inactive
same,Potency,[14],inactive
same,outcome,[15],inactive
same,Potency,[16],inactive
same,Potency,[17],inactive
same,Potency,[18],inactive
same,Potency,[19],inactive
same,outcome,[8],inactive
C/C(=C\[C@@H](C)CC/C=C/CC/C=C/C(=O)O)[C@@H](O)[C@H](C)C(=O)CCCC1CC(=O)NC(=O)C1,Potency,[9],inactive
same,Potency,[10],inactive
same,Potency,[1],inactive
same,Potency,[2],inactive
same,Potency,[11],inactive
same,Potency,[12],inactive
same,Potency,[3],inactive
same,Potency,[13],inactive
same,Potency,[6],inactive
same,Potency,[7],inactive
same,Potency,[14],inactive
same,outcome,[15],inactive
same,Potency,[20],inactive
same,Potency,[16],inactive
same,Potency,[17],inactive
same,Potency,[18],inactive
same,Potency,[19],inactive
same,outcome,[8],inactive
O=C1OC(CCO)c2cccc(O)c21 (stereo unspecified),Potency,[9],inactive
same,Potency,[10],inactive
same,Potency,[1],inactive
same,Potency,[2],inactive
same,Potency,[11],inactive
same,Potency,[12],inactive
same,Potency,[3],inactive
same,Potency,[13],inactive
same,outcome,[4],inactive
same,Potency,[7],inactive
same,Potency,[14],inactive
same,outcome,[15],inactive
same,Potency,[20],inactive
same,Potency,[16],inactive
same,Potency,[17],inactive
same,Potency,[18],inactive
same,Potency,[19],inactive
same,outcome,[8],inactive
CN1CC[C@@]23c4ccccc4N[C@@H]1[C@@]21CCN(C)[C@@H]3Nc2ccccc21,Potency,[9],inactive
same,Potency,[10],inactive
same,Potency,[1],inactive
same,Potency,[2],inactive
same,Potency,[11],inactive
same,Potency,[12],inactive
same,Potency,[3],inactive
same,Potency,[13],inactive
same,Potency,[5],inactive
same,outcome,[15],inactive
same,Potency,[20],0.0075 µM (active)
same,Potency,[16],inactive
same,Potency,[17],inactive
same,Potency,[19],inactive
same,outcome,[8],inactive
C/C(=C\[C@H](C)C(=O)/C=C/CC1CC(=O)NC(=O)C1)[C@@H]1OC(=O)/C=C/CC/C=C/C[C@@H](O)[C@@H]1C,Potency,[10],2.98 µM (active)
same,Potency,[1],2.98 µM (active)
same,Potency,[11],16.8 µM (active)
same,Potency,[3],1.18 µM (active)
same,outcome,[4],inactive
same,Potency,[5],0.662 µM (active)
same,Potency,[6],1.05 µM (active)
same,Potency,[14],1.33 µM (active)
same,outcome,[15],inactive
same,Potency,[18],inactive
same,Potency,[19],inactive
same,outcome,[8],inactive
